Hits are enriched below; roughly 1.1% of the tested compounds scored in any of these assays.
AmpC no deterg = qHTS Inhibitors of AmpC Beta-Lactamase (assay without detergent); P00811; AmpC nitrocefin hydrolysis, absorbance 480 nm, 0.0001% Triton; Potency, µM (titrated, usually from 57.1 µM), most hits filed as inhibitors; 330,000 tested, 0.52% active; AID 485341, 2010; also: nearly all actives have a fitted effect of over 20% in size
Target sequence (P00811 whole entry, looked up): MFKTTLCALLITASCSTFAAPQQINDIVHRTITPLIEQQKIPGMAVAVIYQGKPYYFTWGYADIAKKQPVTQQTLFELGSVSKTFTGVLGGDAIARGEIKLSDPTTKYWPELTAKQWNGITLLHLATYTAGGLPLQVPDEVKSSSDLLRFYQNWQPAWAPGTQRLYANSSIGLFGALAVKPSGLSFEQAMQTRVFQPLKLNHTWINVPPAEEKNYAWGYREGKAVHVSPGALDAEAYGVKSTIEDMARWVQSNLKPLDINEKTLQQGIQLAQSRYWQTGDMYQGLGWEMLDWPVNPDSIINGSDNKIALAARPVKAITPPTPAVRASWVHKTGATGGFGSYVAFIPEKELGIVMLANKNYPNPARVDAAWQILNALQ
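20 mM phosphate pH 7.0 + 0.01% (detergent screen) or 0.0001% Triton X-100; 5.3 nM AmpC reagent; cpd preinc 15 min RT; nitrocefin (800 uM stock) to start; A480 q20 s × 4 min; Activity was normalised to no-enzyme and no-compound control wells.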
VACV Venus inh = qHTS for Stage-Specific Inhibitors of Vaccinia Orthopoxvirus: Venus Reporter Primary qHTS | 330,000 tested, 0.46% active | AID 720580, 2013 | Vaccinia virus Venus reporter expression, fluorescence | Potency, µM (highest dose often 36.5 µM), most hits filed as inhibitors; calls by dose curve; tested in A549 cells; also: nearly all actives have a fitted effect of over 30% in size
VACV mCherry inh = qHTS for Stage-Specific Inhibitors of Vaccinia Orthopoxvirus: mCherry Reporter Primary qHTS. 310,000 tested, 0.63% active. AID 720579, 2013. Potency, µM (titrated, usually from 36.5 µM), usual class: inhibitors. Vaccinia virus mCherry reporter infection, fluorescence; calls by dose curve; tested in A549 cells; also: nearly all actives have a fitted effect of over 35% in size
AmpC detergent = qHTS Inhibitors of AmpC Beta-Lactamase (assay with detergent); AmpC hydrolysis of nitrocefin, absorbance 480 nm, 0.01% Triton; Potency, µM (top dose mostly 114 µM), hits mostly inhibitors; AID 485294, 2010; 370,000 tested, 0.041% active; P00811; also: nearly all actives have a fitted effect of over 25% in size
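20 mM phosphate pH 7.0 + 0.01% (detergent screen) or 0.0001% Triton X-100; 5.3 nM AmpC reagent; cpd preinc 15 min RT; nitrocefin (800 uM stock) to start; A480 q20 s × 4 min; Activity was normalised to no-enzyme and no-compound control wells.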
Hits are given with their value; - = inactive; ? = inconclusive; . = no result given; [ ] = remark or other dose. Unless noted, calls follow the shape of the dose curve; as a rule, active = well fitted curve in the direction sought with a large enough effect; inconclusive = small, poorly fitted or top-dose-only effect, or another doubt; inactive = no such curve, though single readings can be large; an effect the other way counts as inactive or inconclusive.

SMILES	AmpC no deterg	VACV Venus inh	VACV mCherry inh	AmpC detergent
O=C(Nc1cccc(-c2ccc(N3CCOCC3)nn2)c1)c1ccc([N+](=O)[O-])cc1	31.6µM	-	-	-
O=C(NN=Cc1c(O)ccc2ccccc12)c1ccncc1	.	?	2.51µM	.
COc1ccc(OC)c(-c2csc(NC(=O)COC(=O)c3ccc(NC(=O)CC#N)cc3)n2)c1	25µM	.	.	?
O=c1c(N2CCOCC2)nsn1Cc1ccccc1	-	?	12.6µM	-
Cc1cc(/C=C2\SC(=S)NC2=O)c(C)n1-c1ccccc1	-	-	-	-
CCc1ccc(S(=O)(=O)/N=C2/C=C(Sc3ncn[nH]3)C(=O)c3ccccc32)cc1	20µM	10µM	?	-
O=C(CCl)c1ccc2c(c1)CCCC2	.	-	-	.
CC1CCN(c2nc(Cl)nc(Nc3ccc([N+](=O)[O-])cc3)n2)CC1	10µM	-	-	?
Cc1ccc(SCC(=O)OCC(=O)NC2CCCCCCC2)cc1	-	-	-	-
CC(=O)c1ccc(-c2ccc3c4c(ccc3c2)OC(CNC(=O)C(C)N2CCOCC2)C4)s1 (stereo unspecified)	.	-	-	.
O=C(c1n[nH]c(=O)c2ccccc12)N1CCN(S(=O)(=O)c2ccccc2Cl)CC1	-	.	.	-
Cc1nnc(C)n1/N=C/c1c(O)ccc2ccccc12	-	.	.	-
Cc1nc(N2CCN(C)CC2)c2nnn(Cc3ccccc3)c2n1	.	-	-	.
Cc1cc(Nc2cccc(C(F)(F)F)c2)ncn1	.	-	-	-
O=C(NNS(=O)(=O)c1cccc(Cl)c1)c1cc(-c2ccc(F)cc2)nc2ccccc12	12.6µM	-	-	-
O=C(C[N+]12CCCc3cccc(c31)CCC2)c1ccc2ccccc2c1	.	-	-	.
C[N+]1(CC(=O)c2ccc3ccccc3c2)CCOCC1	.	-	-	.
COc1ccc(-c2csc(N)n2)cc1	-	?	14.1µM	?
Cc1cccc(NC(=S)N/N=C2/CCCCc3ccccc32)c1	32µM	-	-	-
c1cncc(OC2CCN(Cc3ccc4c(c3)CN(Cc3ccc5c(c3)OCCO5)CCO4)CC2)c1	.	-	-	.
Cc1cc(C)c2sc(NC(=O)c3ccc([N+](=O)[O-])o3)nc2c1	-	11µM	?	-
Cc1cnc2c(C)cccc2c1C	.	-	-	.
O=[N+]([O-])c1cccc(-c2ccc(/C=N/NC(=S)NCc3ccco3)o2)c1	8.9µM	-[7.34 µM]	-[7.34 µM]	-
O=S(=O)(Nc1ccc2nc(-c3ccc(Br)o3)[nH]c2c1)c1ccccc1	25.1µM	.	.	-
C[C@@H]1[C@H](c2ccccc2)OCCS(=O)(=O)N1Cc1ccccc1F	.	-	-	.
SMILES	AmpC no deterg	VACV Venus inh	VACV mCherry inh	AmpC detergent
CC(C)C[C@@H](CN1CCCC1CN1C(=S)NC[C@@H]1Cc1ccc(O)cc1)N1C[C@H](Cc2ccc(O)cc2)N(CC2CCCCCC2)C1=S (stereo partly specified)	.	11µM	6.3µM	.
C/C=C/C(=O)OCC(=O)Nc1cc(OC)c([N+](=O)[O-])cc1C	-	7.9µM	5.6µM	-
COc1ccccc1-c1ccnc(-n2ncc(C(=O)N[C@H]3CCCCNC3=O)c2C2CC2)n1	.	-	-	.
O=C(C[n+]1ccncc1)c1ccc2ccccc2c1	.	-	-	.
CCOC(=O)/C(=C\c1cccnc1)C(=O)c1cc(C(C)=O)c(Nc2ccccc2)s1	-	11.2µM	12.6µM	-
O=C1C=C(c2ccccc2)CC(c2cccs2)C1n1cnc([N+](=O)[O-])c1 (stereo unspecified)	-	-	.	-
COc1cc(OC)cc(C(=O)N2CCCC(n3cc(C(=O)NCC(C)C)nn3)C2)c1 (stereo unspecified)	.	-	-	.
O=C(COC(=O)C1CC(=O)N(c2ccccc2)C1)c1ccccc1 (stereo unspecified)	1.41µM	-	-	?
O=C1/C(=C/C=C/c2ccco2)SC(=S)N1c1ccc(O)cc1	15.8µM	-	?	-
COc1ccc2nc(NN=C(C)c3ccccn3)cc(C)c2c1	.	?	1µM	.
O=C(CSc1nc2ncc(Br)cc2[nH]1)c1cccc([N+](=O)[O-])c1	32µM	-	-	?
O=C1CSC(=S)N1/N=C/c1ccc(Cl)c([N+](=O)[O-])c1	13µM	.	.	-
O=C(CCNC(=O)c1ccccc1)N=Nc1c(O)[nH]c2ccccc12	-	.	.	-

Screening data as filed in PubChem BioAssay.
